In all, about 33,000 sequences were measured (“e-score”: median about -0.037, highest 2% from about 0.34 on). What follows is part of a selection rich in the highest values, with near analogues and random picks from the rest.
target: T1, GST-Rok (full length) (Bacillus subtilis subsp. subtilis str. …, UniProt O34857 1-191); test: protein binding microarray; Rok is a gene silencer of Bacillus subtilis; high values mean tight binding; details: protein: recombinant; tags: GST (pTH5325, pDEST15-Magic modified); dsDNA, one strand shown
T1 sequence: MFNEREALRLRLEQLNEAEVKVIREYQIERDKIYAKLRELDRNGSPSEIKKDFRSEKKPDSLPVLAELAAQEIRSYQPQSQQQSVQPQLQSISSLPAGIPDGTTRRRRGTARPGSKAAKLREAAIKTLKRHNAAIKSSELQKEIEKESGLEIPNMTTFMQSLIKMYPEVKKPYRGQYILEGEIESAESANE
Outline: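 Every oligonucleotide joins a 25-mer constant primer to a 35-mer variable part drawn from a de Bruijn sequence of order 10, so each non-palindromic 8-mer appears at least 32 times and each palindromic 8-mer 16 times. The preference for every 8-mer is reported as a unitless, rank-based enrichment score (E-score). This score spans 0.5 for the most favored 8-mer to −0.5 for the most disfavored.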

| Sequence | binding signal |
| --- | --- |
| ACTAAATA | 0.3 E-score |
| GTTACTAA | 0.283 E-score |
| ATCAATTG | 0.221 E-score |
| GTAATGTA | 0.364 E-score |
| ATATAATA | 0.452 E-score |
| ACAAGAAA | -0.0731 E-score |
| ACTAAAAT | 0.406 E-score |
| TCCAGAAA | -0.00865 E-score |
| TACTTCTA | 0.36 E-score |
| CTCCATAC | 0.166 E-score |
| GAGTAGTA | 0.311 E-score |
| ATAATAAT | 0.372 E-score |
| ACTAGAAG | 0.215 E-score |
| CATTGGTA | 0.223 E-score |
| GTGGCAAC | -0.17 E-score |
| GACTACTA | 0.34 E-score |
| ACTAGAAT | 0.356 E-score |
| ATTGCCGG | -0.0899 E-score |
| AAATAGTG | 0.231 E-score |
| AAGACGTA | 0.132 E-score |
| AAAATAGC | 0.179 E-score |
| ATGATTGA | 0.0352 E-score |

| Sequence | binding signal |
| --- | --- |
| CGATATTC | 0.194 E-score |
| ATAGCAGA | 0.144 E-score |
| CTAATTTC | 0.162 E-score |
| CAGTTTTC | 0.0134 E-score |
| CGGTAGTA | 0.342 E-score |
| CACAAACA | 0.0611 E-score |
| ATTTCTAG | 0.333 E-score |
| AGACCGTC | -0.193 E-score |
| ATACTACA | 0.408 E-score |
| AGTTTGTC | 0.0187 E-score |
| ATGGGCCG | -0.146 E-score |
| AGCCGGAT | -0.184 E-score |
| ATATTAAC | 0.298 E-score |
| CAGAATAG | 0.106 E-score |
| CACCTATA | 0.214 E-score |
| GTTAACTA | 0.359 E-score |
| AGTGATTG | -0.118 E-score |
| CAACTTAC | 0.216 E-score |
| CTAATATA | 0.349 E-score |
| ATTAAGTA | 0.347 E-score |
| ACAACTAC | 0.311 E-score |
| GTACTACA | 0.314 E-score |

| Sequence | binding signal |
| --- | --- |
| CTTAATGC | 0.13 E-score |
| ATCTTTCG | 0.109 E-score |
| GCTGGCAC | -0.181 E-score |
| GGCTAGAA | -0.0986 E-score |
| CAGGTGCA | -0.198 E-score |
| AAATAGAC | 0.0132 E-score |
| GAATATTA | 0.0406 E-score |
| CACTACCA | 0.221 E-score |
| AGAATCTG | -0.0414 E-score |
| AATATATG | 0.33 E-score |
| AGCAGTAT | 0.015 E-score |
| TACCTATA | 0.37 E-score |
| CAATAATC | 0.0735 E-score |
| GGGAAGTA | 0.17 E-score |
| AGTAGGTA | 0.404 E-score |
| AATGTAGA | 0.389 E-score |
| CCTCTCTA | -0.198 E-score |
| ATAACATG | 0.152 E-score |
| CATGGAGA | 0.0828 E-score |
| TACTAAAA | 0.434 E-score |
| ATGTAGTA | 0.403 E-score |
| AAGCCTGA | -0.131 E-score |

| Sequence | binding signal |
| --- | --- |
| AACCGTAG | 0.0498 E-score |
| GATTCTGC | -0.0394 E-score |
| ATTAACTG | 0.14 E-score |
| AGAAAGAT | 0.0756 E-score |
| GTCGTTTA | 0.0636 E-score |
| GACATATA | 0.277 E-score |
| AGAAACTC | 0.158 E-score |
| ATTTGGGA | -0.131 E-score |
| CTGGACTA | 0.0592 E-score |
| CTACAGGA | -0.04 E-score |
| ACTAATAG | 0.227 E-score |
| ATAAACTG | 0.175 E-score |
| ACATAGTC | 0.114 E-score |
| ATACATAT | 0.399 E-score |
| CGTGACAA | -0.11 E-score |
| CACTAAGC | -0.0899 E-score |
| AACGCCTA | -0.101 E-score |
| CACTATAA | 0.303 E-score |
| CCAAGAAC | -0.19 E-score |
| CTCTAGCA | -0.115 E-score |
| AACGAAGC | -0.108 E-score |

From article PMC6212790, “How bacterial xenogeneic silencer rok distinguishes foreign from self DNA in its resident genome”
